Data published in PubChem BioAssay (NCI).
This is part of a sample that, as a whole, favours compounds with a hit. Of some 83,000 tested, about 20% had one in any assay.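 How to read the values: 0–100, growth inhibition (40 = 60% inhibited); 0, no net growth; -100 to 0, cell death (-40 = 40% of starting cells died; -100 = all dead).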 A number with no mark means an inactive call. Activity calls are given as the source filed them. How the source made its calls: active means growth percent below 10; inactive means the rest.

System: MDA-MB-468 breast
Test: NCI-60 one-dose screen, 48 h (100 = growth as untreated, 0 = no growth, -100 = all killed)
Conditions: 10 µM unless noted

SMILES	growth
N=c1ccccn1CCO	113%
COc1ccc(-c2cc(C(=O)N=Nc3c(O)[nH]c4ccc(Br)cc34)no2)cc1	103%
COc1ccc(-c2nnc(COc3ccc(Cl)cc3Cl)o2)cc1OC	71.9%
CCn1c(Sc2nnc(Nc3ccccc3)s2)nc2c1c(=O)n(C)c(=O)n2C	91.8%
Nc1ccccc1-c1n[nH]c(=O)[nH]c1=O	135%
Cc1ccc(C(=O)N2C/C(=C/c3ccccc3)C(=O)/C(=C/c3ccccc3)C2)cc1	18.1%
CCN(CC)CCOC(=O)c1ccc(NC(=O)Nc2cccc(Cl)c2)cc1	103%
COc1ccc2c(c1)C(=O)c1c-2c(OCCCN(C)C)nc2cc(Br)ccc12	67.5%
Cn1ccnc1C(=O)/C=C/c1ccc(CNC(=O)c2ccc(S(F)(F)(F)(F)F)cc2)cc1	23.3%
Cc1ccc(NC(=O)c2nc(S(C)=O)oc2-c2ccc(F)cc2)cc1Nc1nccc(-c2cccnc2)n1 (centres undefined)	10.6%
COc1ccc(-c2cc(/C=C3\C(=O)Nc4cc(Cl)ccc43)[nH]n2)cc1	11.3%
O=C(O)CCCCSCCCCC(=O)O	95.3%
COc1ccc(C(=O)c2cc3c(N)c(C(=O)Nc4cccc(OC)c4)sc3nc2C)cc1	4.38% (active)
COc1cc2c(cc1OC)C(=O)C(CC1CCN(C(=O)Nc3ccc(C)cc3)CC1)C2 (centres undefined)	93.1%
Cc1[nH]c2ccc(F)cc2c1CCNC(=O)C1CCN(C(=O)c2ccccc2)C1 (centres undefined)	86.8% [25 µM]
COc1ccc(C(=O)/C=C/c2ccc(C)cc2)cc1S(N)(=O)=O	60.4%
N#CC1=C(N)Oc2c(sc3c(Br)cccc23)C1c1ccc(Cl)cc1 (centres undefined)	1.22% (active)
O=C1C[C@H](c2ccccc2)[C@H](c2ccccc2)C1	99.2%
N#Cc1c(-c2ccccc2)cc(-c2ccccc2)n(CC(=O)O)c1=O	37.8%
Cc1cc(=O)n2nc(-c3c[nH]c4ccccc34)sc2n1	88.8%

SMILES	growth
CC(C)NC(=O)N1C(=O)CCC1NNC(=O)c1ccc([N+](=O)[O-])cc1 (centres undefined)	114%
CC(C)(C)N1CCC1C(N)=O (centres undefined)	108%
COc1cc(/C=C/C(=O)c2ccc(Oc3ncnc4ccccc34)cc2)cc(OC)c1OC	13.8%
COc1cc2c3c(n(CCCNC4CCC4)c(=O)c2cc1OC)-c1cc2c(cc1C3=O)OCO2	30.6%
COc1ccc2c(c1OC)C(=O)O[C@H]2[C@H]1c2c(cc3c(c2OC)OCO3)CCN1C	90.3%
COc1ccc(Oc2nc(Nc3ccc(N4CCOCC4)cc3)ncc2NC(=O)c2cc(OC)cc(OC)c2)cc1	86.6%
CC(=O)c1cccc(Nc2ncnc3ccc(NC(=O)c4ccco4)cc23)c1	60.2%
O=C1C(Cl)=C(NCCCCCCNC2=C(Cl)C(=O)c3ccccc3C2=O)C(=O)c2ccccc21	89.2%
COc1ccc(CNc2nc3ccccc3c3c(=O)c4ccccc4sc23)cc1OC	57.4%
COc1cc(C(=O)O)c(O)c(C(C)(C)C)c1	100%
C=CCn1c(SCC(=O)Nc2cccc(C(=O)/C=C/c3ccccc3Cl)c2)nc2ccccc2c1=O	98.1%
Fc1ccc(Nc2ccc3cc(OCCCN4CCOCC4)ccc3n2)cc1F	52.8%
Cc1ccc(S(=O)(=O)NNC(=O)/C(=C\c2ccc(Cl)cc2)c2nc3ccccc3s2)cc1	111%
Cc1ccc(S(=O)(=O)NC(CCC(=O)Nc2ccc(Cl)cc2)C(=O)Nc2ccc(Cl)cc2)cc1 (centres undefined)	29%
O=c1[nH]c(-c2ccncc2)nc2sc3c(c12)CCCCCC3	99.2%
COc1ccc2c(c1)[nH]c(=O)c1c3cc(OC)ccc3cn21	5.66% (active)
O=C(Nc1ccc2cc3ccc(NC(=O)NC4CCCCC4)cc3nc2c1)NC1CCCCC1	105%
Cn1ccnc1C(=O)/C=C/c1ccc(C(=O)Nc2ccc(S(F)(F)(F)(F)F)cc2)cc1	14.5%
COc1cnc2c(c1)C(=O)c1c-2n(CCCN2CCN(C)CC2)c(=O)c2cc([N+](=O)[O-])ccc12	-57.9% (active)
